Most compounds without a hit are left out; they make up all but 19% or so of the library.
TGFb inhibitor: blocks TGF-b signaling. Potency, µM (highest dose often 46.1 µM), inactives show at the highest dose activity, negative = inhibition, actives largely listed as inhibitors. 1.2% of 410,000 active. HepG2 CAGA-GFP TGF-b/SMAD3 reporter, GFP fluorescence, 18 h; TGF-beta stimulated, 500 pg/mL final; further: potency means the concentration at half of the fitted maximal effect; on the % scale 0 is the no-effect control and ±100 the full control effect; nearly all actives have a fitted effect of over 65% in size
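Smad-responsive CAGA-GFP expression was quantified in HEPG2 cells exposed to compounds and 500 pg/mL final TGF-beta for 18 h at 37 degrees C; unstimulated wells defined full inhibition.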
S-ASM inh: human S-ASM enzyme inhibition; Potency, µM (highest dose often 57.5 µM), for the others: at the top dose activity change, negative = inhibition, actives largely listed as inhibitors; P17405; 0.006% of 340,000 active; placental ASM, HMU-PC fluorogenic substrate, 60 min; further: potency means the concentration at half of the fitted maximal effect
Target sequence (P17405 47-631 limits assumed): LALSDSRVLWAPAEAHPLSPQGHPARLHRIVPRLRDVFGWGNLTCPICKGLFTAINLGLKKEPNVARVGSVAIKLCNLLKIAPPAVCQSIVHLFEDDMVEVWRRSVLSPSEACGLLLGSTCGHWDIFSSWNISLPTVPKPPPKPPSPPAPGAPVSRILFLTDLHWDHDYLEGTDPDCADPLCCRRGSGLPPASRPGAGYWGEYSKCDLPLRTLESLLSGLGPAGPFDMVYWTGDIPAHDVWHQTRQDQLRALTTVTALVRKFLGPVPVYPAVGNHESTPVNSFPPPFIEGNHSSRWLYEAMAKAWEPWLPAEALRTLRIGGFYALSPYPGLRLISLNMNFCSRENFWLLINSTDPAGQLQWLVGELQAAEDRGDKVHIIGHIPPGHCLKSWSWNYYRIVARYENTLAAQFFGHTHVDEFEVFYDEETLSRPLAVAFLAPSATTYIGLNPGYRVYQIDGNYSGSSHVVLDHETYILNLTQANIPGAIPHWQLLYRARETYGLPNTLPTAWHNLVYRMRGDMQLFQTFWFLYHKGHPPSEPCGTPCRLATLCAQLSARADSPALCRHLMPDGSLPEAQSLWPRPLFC
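Fluorogenic HMU-PC substrate (9 uM final) is turned over by placental ASM in 60 min at 37 C after a 10 min compound preincubation. Reaction ended by alkaline stop (pH 10), with fluorescence read at 386/447 nm.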
DT40 TDP1 CPT: growth inhibition of DT40 Tdp1-/-;hTDP1 cells with camptothecin (screen for TDP1 inhibitors). chicken DT40 Tdp1-/-;hTDP1 cells + 20 nM CPT, ATP luminescence, 48 h. Potency, µM (titrated, usually from 46.2 µM), without a hit: at the highest dose activity change, negative = growth inhibition, most hits filed as inhibitors. 12% of 420,000 active; further: potency means the concentration at half of the fitted maximal effect; on the % scale 0 is the no-effect control and ±100 the full control effect; nearly all actives have a fitted effect of over 55% in size
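Chicken DT40 Tdp1-/- cells stably complemented with human TDP1 were seeded at 400 cells/well in medium containing 20 nM camptothecin, exposed to pin-transferred compounds, and grown at 37 °C for at least 48 hr. Viability was read as ATP luminescence.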
HepG2 tox-1: counter-screen for TGF-b inhibitors: cytotoxicity in HepG2 cells; Potency, µM (highest dose often 46.1 µM), without a hit: at the top dose activity change, negative = cytotoxicity, usual class: cytotoxic; AID 588856; HepG2 CAGA-GFP viability, ATP luminescence, 18 h; 0.76% of 410,000 active; further: potency means the concentration at half of the fitted maximal effect
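HepG2 CAGA-GFP cells (1000/well, DMEM with 1% FBS) received compound, then TGF-beta at 500 pg/mL final, and were incubated 18 hours at 37 degrees C. Viability was read by CellTiter-Glo luminescence. Media-only wells were set as complete cell-killing and DMSO as no toxicity.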
IL-1B inflam inh: inflammasome signaling inhibition, IL-1 beta readout. THP-1 LPS/ATP IL-1B secretion, AlphaLISA, 16 h; hits give low values. activity change, % at 57.5 µM. 4.7% of 360,000 active. AID 743279; in the data active means activity change below about -50%; inconclusive means mostly about -30% to -49%; further: on the % scale 0 is the no-effect control and ±100 the full control effect
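THP-1 cells pretreated 1 hr with compounds (up to 57.5 uM final), then stimulated with LPS (250 ng/mL final) plus ATP (1.25 mM final); secreted IL-1B measured by AlphaLISA after 16 hr, decreased signal indicating inhibition.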
TDP1 cell noCPT: qHTS for Inhibitors of human tyrosyl-DNA phosphodiesterase 1 (TDP1): qHTS in cells in absence of CPT. Potency, µM (doses to about 46.2 µM), inactives show at the highest dose activity change, negative = growth inhibition, hits mostly inhibitors. DT40 Tdp1-/- hTDP1 cells, no CPT, ATP luminescence, 48 h. 15% of 420,000 active; further: potency means the concentration at half of the fitted maximal effect; on the % scale 0 is the no-effect control and ±100 the full control effect; nearly all actives have a fitted effect of over 55% in size
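No-CPT arm: Tdp1-/-;hTDP1 DT40 cells (400/well) plus compounds, incubated ≥48 hr at 37 °C. Readout CellTiter-Glo luminescence.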
TGFb CAGA inh: TGF-b pathway inhibition, cherry-pick retest | shares compounds with TGFb inhibitor | 63% of 1,600 active | HepG2 CAGA-GFP TGF-b reporter, GFP fluorescence, 18 h; cells stimulated with TGF-beta, 500 pg/mL | Potency, µM (series often up to 46.1 µM), inactives show top-dose activity, negative = inhibition, hits mostly inhibitors; further: potency means the concentration at half of the fitted maximal effect; on the % scale 0 is the no-effect control and ±100 the full control effect; nearly all actives have a fitted effect of over 65% in size
HepG2 tox-2: counter-screen for TGF-b inhibitors: cytotoxicity in HepG2 cells; shares compounds with TGFb inhibitor; HepG2 CAGA-GFP viability, ATP luminescence, 18 h; cells stimulated with TGF-beta, 500 pg/mL; Potency, µM (doses to about 46.1 µM), for the others: top-dose activity, negative = cytotoxicity, usual class: inhibitors; 27% of 1,600 active; further: potency means the concentration at half of the fitted maximal effect; on the % scale 0 is the no-effect control and ±100 the full control effect; nearly all actives have a fitted effect of over 70% in size
CCL64 TGFb inh: TGF-b inhibition, CCL64 orthogonal assay; shares compounds with TGFb inhibitor; CCL64 CAGA-GFP reporter, TGF-b stimulated, GFP fluorescence, 18 h; Potency, µM (highest dose often 46.1 µM), for inactives: top-dose activity, negative = inhibition, hits mostly inhibitors; 41% of 1,600 active; AID 720536; further: potency means the concentration at half of the fitted maximal effect; nearly all actives have a fitted effect of over 65% in size
COP TGFb inh: TGF-b inhibition validated with COP promoter. Potency, µM (titrated, usually from 46.1 µM), without a hit: at the top dose activity, negative = inhibition, usual class: inhibitors. AID 720537. 3% of 1,600 active. HepG2 COP-GFP TGF-b reporter, GFP fluorescence, 18 h; cells stimulated by added recombinant TGF-beta. shares compounds with TGFb inhibitor; further: potency means the concentration at half of the fitted maximal effect; nearly all actives have a fitted effect of over 70% in size
Starred values were filed as active, the others as inactive; u = inconclusive; x = no result shown. Unless noted, the call rests on the fitted dose curve; in most records, active means well fitted curve in the direction sought with a large enough effect; inconclusive means small, poorly fitted or top-dose-only effect, or another doubt; inactive means no such curve, though single readings can be large; an effect the other way counts as inactive or inconclusive.

SMILES	TGFb inhibitor	S-ASM inh	DT40 TDP1 CPT	HepG2 tox-1	IL-1B inflam inh	TDP1 cell noCPT	TGFb CAGA inh	HepG2 tox-2	CCL64 TGFb inh	COP TGFb inh
O=C(CCS(=O)(=O)c1ccccc1)Nc1nc2ccc(F)cc2s1	3.5µM*	0%	12µM*	-21%	7	13µM*	1.2µM*	-27%	10µM*	31%
COc1cc(CC(=O)NCc2ccc3c(c2)OCO3)cc(OC)c1OC	1%	1%	-25%	0%	1	-20%	x	x	x	x
COc1ccc(N(CC(=O)Nc2ccc(C)cc2)S(=O)(=O)c2c(C)noc2C)cc1	2%	1%	u	4%	-8	u	x	x	x	x
O=C(NCc1cccc(C(F)(F)F)c1)c1ccc2sc([C@@H]3O[C@H](CO)[C@@H](O)[C@H]3O)nc2c1	29%	x	u	-2%	12	u	x	x	x	x
O=C(CSc1ccccc1)Nc1ccc2c(c1)C(=O)NC2=O	3%	0%	0%	-7%	5	2%	x	x	x	x
CCc1noc(C)c1C(=O)Nc1cccc(S(=O)(=O)N(C)c2ccccc2)c1	-2%	2%	u	-10%	1	u	x	x	x	x
O=C(Nc1ccc([N+](=O)[O-])cn1)c1ccc2c(c1)OCO2	6%	-4%	9%	-1%	-2	7%	x	x	x	x
CCN1CCc2c(sc(NC(=O)c3ccc(S(=O)(=O)N4CCOCC4)cc3)c2C(N)=O)C1	3%	11%	u	-4%	u	u	x	x	x	x
Cc1ccc(S(=O)(=O)N2CCCC2=O)c(C)c1N(C)S(C)(=O)=O	-3%	2%	-7%	19%	13	17%	x	x	x	x
O=C(CSc1nccn1-c1cccc(Cl)c1)Nc1ccc2c(c1)OCO2	-24%	x	u	-20%	x	-25%	x	x	x	x
COCCOC(=O)c1[nH]c2c(c1C)C(=O)CC(c1ccccc1)C2 (stereo not drawn)	10µM*	-1%	0.65µM*	5%	36	0.92µM*	7.3µM*	-7%	6.5µM*	-19%
COc1ccc(S(=O)(=O)Nc2cc(Sc3ncn[nH]3)c(O)c3ccccc23)cc1	3.2µM*	x	x	3.5µM*	x	x	12µM*	u	2.6µM*	u
CCOC(=O)c1[nH]c2c(c1C)C(=O)CC(c1ccco1)C2 (stereo not drawn)	u	-1%	0.58µM*	4%	82	0.041µM*	7.3µM*	9%	2.1µM*	u
COCCn1c(=O)c(-c2ccc(Cl)cc2)nc2cncnc21	x	x	-1%	x	x	-23%	x	x	x	x
Cc1ccc(N2C(=O)CC(SCC(=O)Nc3ccc(S(N)(=O)=O)cc3)C2=O)cc1 (stereo not drawn)	-1%	-3%	u	-2%	-6	u	x	x	x	x
CCCCOc1ccc(C(=O)N/C(=C\c2cccc([N+](=O)[O-])c2)C(=O)OCCC)cc1	-8%	-3%	0%	-13%	-8	-5%	x	x	x	x
COc1cccc(/C=C2/CCC(CN(C)C)C2=O)c1 (stereo not drawn)	2.5µM*	-3%	2.3µM*	-98%	-100*	2.3µM*	2.6µM*	5.8µM*	1.5µM*	u
O=[N+]([O-])c1cccc(NC(=S)Nc2nc(-c3ccccc3Cl)cs2)c1	3.5µM*	-15%	u	-28%	-59*	18µM*	3.7µM*	6.5µM*	6.5µM*	47%
COc1ccc(CN2CCOc3ccc(CN4CCC(O)CC4)cc3C2)c(OC)c1OC	x	x	-22%	x	x	-22%	x	x	x	x
O=C(CSc1nc(-c2ccc(Cl)cc2)cs1)Nc1cccc([N+](=O)[O-])c1	10µM*	-11%	u	-31%	-12	16µM*	u	u	-5%	59%
O=C(CSc1nnc(-c2cccc(S(=O)(=O)N3CCCCC3)c2)o1)NCCC1=CCCCC1	0%	-1%	u	-21%	11	u	x	x	x	x
CC1CCc2[nH]c3ccc(C(=O)N4CCCC(C(F)(F)F)C4)cc3c2C1 (stereo not drawn)	14µM*	-8%	u	8%	-62*	16µM*	u	u	21µM*	58%
COc1ccc(S(=O)(=O)Nc2ccccc2C(=O)Nc2nc(-c3ccc(F)cc3)cs2)cc1OC	7.1µM*	168%	u	-38%	u	16µM*	10µM*	u	8.2µM*	48%
c1ccc2c(c1)CCN(C1CCCCC1)C2	-14%	-3%	5%	-43%	18	-5%	x	x	x	x
Cc1ccccc1NCc1ccc(O)c2ncccc12	10µM*	6%	2.6µM*	-41%	45	5.2µM*	u	u	5.8µM*	26%
CCCCOc1ccc(C(=O)NCc2cn3cccc(C)c3n2)cc1	2%	x	u	-17%	x	u	x	x	x	x
Cn1c(=O)c2cc(NC(=O)NCCc3cccs3)ccc2n1-c1ccc(C(C)(C)C)cc1	19%	x	u	3%	-23	u	x	x	x	x
O=C1NC(Cc2ccc(O)cc2)c2nc3cc(F)c(F)cc3c(=O)n2-c2cc3ccccc3cc21 (stereo not drawn)	16µM*	x	u	-20%	-28	u	u	u	u	62%

Screening results as filed in PubChem BioAssay.
